We go through 55 molecules from PubChem BioAssay AID1511 (Johns Hopkins Ion Channel Center, 2009).

SMILES strings stand for the structures. In all, about 310,000 compounds went through this assay and about 1,600 (0.52%) were called active. Many of the other results were omitted from the sample, so actives are more common in it than they were. Values without a mark were called inactive.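 Rule for the calls: active = activation above the mean of controls blocked by dofetilide plus 5 SD; inactive = the rest.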 Square brackets hold non-standard residues; d marks the D form. Peptide text beside a SMILES is read from it. ξ: configuration not given here. ξM = CSCCC(N)C(=O)O

Voltage-gated inwardly rectifying potassium channel KCNH2 (Homo sapiens), sequence (Q12809 whole entry, looked up): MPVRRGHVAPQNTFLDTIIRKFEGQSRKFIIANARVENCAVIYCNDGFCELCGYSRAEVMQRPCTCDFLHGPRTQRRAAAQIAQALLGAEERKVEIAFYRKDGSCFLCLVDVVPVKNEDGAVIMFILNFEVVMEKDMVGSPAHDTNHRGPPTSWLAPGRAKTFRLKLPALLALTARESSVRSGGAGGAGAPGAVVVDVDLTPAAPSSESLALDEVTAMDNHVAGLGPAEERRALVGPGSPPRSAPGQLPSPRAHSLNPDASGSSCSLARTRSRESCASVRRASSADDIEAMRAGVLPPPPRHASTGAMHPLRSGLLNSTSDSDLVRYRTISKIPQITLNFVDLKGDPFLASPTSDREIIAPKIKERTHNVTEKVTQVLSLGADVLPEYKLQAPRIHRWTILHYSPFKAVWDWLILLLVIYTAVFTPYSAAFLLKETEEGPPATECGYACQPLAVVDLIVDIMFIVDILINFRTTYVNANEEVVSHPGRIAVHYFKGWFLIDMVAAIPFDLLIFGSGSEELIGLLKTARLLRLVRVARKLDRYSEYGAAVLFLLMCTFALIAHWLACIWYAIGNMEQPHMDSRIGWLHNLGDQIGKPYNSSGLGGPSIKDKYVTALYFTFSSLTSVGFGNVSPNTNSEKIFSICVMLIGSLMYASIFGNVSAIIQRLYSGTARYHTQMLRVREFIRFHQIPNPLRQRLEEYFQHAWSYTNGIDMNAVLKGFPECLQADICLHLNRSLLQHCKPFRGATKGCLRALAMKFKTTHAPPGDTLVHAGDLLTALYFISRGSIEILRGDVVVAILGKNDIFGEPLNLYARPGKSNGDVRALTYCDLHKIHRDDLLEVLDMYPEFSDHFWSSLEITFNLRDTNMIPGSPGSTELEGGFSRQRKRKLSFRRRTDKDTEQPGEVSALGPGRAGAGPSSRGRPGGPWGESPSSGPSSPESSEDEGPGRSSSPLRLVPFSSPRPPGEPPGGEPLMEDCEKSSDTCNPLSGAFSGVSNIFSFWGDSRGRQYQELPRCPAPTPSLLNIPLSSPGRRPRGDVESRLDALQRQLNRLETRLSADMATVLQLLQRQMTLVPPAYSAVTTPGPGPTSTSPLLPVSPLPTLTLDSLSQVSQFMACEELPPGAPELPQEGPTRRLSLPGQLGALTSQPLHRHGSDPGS

This test addresses Voltage-gated inwardly rectifying potassium channel KCNH2 (Homo sapiens) (UniProt Q12809). Put plainly: compounds relieving dofetilide block of hERG – cell-based, CHO-hERG, FluxOR thallium flux, dofetilide IC70, primary screen (AID 1511).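 Note: thallium influx through hERG after potassium depolarization seen as dye fluorescence rise.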 Conditions: dofetilide IC70 present, at 10 µM, active compounds read high.
As for `CC(=O)N1CCN(S(=O)(=O)c2ccc(C)c([N+](=O)[O-])c2)C1C(C)C` (stereo not given), the activation (rescue from dofetilide block), less the hit threshold was -8.18%.

With `COc1ccc(-c2cc(C(=O)N(C)Cc3ccccc3)c3ccccc3n2)cc1`, the activation (rescue from dofetilide block), less the hit threshold is -21.9%.

For the molecule `O=C(CSc1ccccn1)N1CCN(S(=O)(=O)c2ccc(Cl)cc2)CC1`, the activation (rescue from dofetilide block), less the hit threshold was -10.1%.

`Cc1cc(C)cc(NC(=O)NC2CCCCCCC2)c1`: the activation (rescue from dofetilide block), less the hit threshold was -9%.

For the molecule `O=c1[nH]c(/C=C\c2cccc(C(F)(F)F)c2)nc(O)c1[N+](=O)[O-]`, the activation (rescue from dofetilide block), less the hit threshold is -0.14%.

For `CCc1ccc(NC(=O)COC(=O)c2cccs2)cc1`, the activation (rescue from dofetilide block), less the hit threshold is -2.35%.

In the case of `O=C(COC(=O)c1ccco1)NCc1ccc(Cl)cc1`, the activation (rescue from dofetilide block), less the hit threshold is -0.71%.

As to `CCC1OC(c2ccc([N+](=O)[O-])cc2)=Nc2ccccc21` (stereo not given), the activation (rescue from dofetilide block), less the hit threshold is -15.1%.

For the molecule `CCCNCc1cc(OCC)c(OCC(=O)Nc2ccccc2)cc1Br`, the activation (rescue from dofetilide block), less the hit threshold was -25.3%.

On to `O=C1NC(c2ccccc2)Oc2ccccc21` (stereo not given), for which the activation (rescue from dofetilide block), less the hit threshold was -10.1%.

For the molecule `Cc1cccc(C(=O)NC(=S)N(C)C2CCCCC2)c1`, the activation (rescue from dofetilide block), less the hit threshold was 11.6% (active).

Turning to `CCN(CC)C(=O)CSc1nnc(C2CCCCC2)o1`, the activation (rescue from dofetilide block), less the hit threshold was -6.69%.

`COc1ccc(C23NCCN2C(=O)c2ccccc23)cc1` (stereo not given): the activation (rescue from dofetilide block), less the hit threshold is -7.58%.

Consider `C=CCN1C=C2C(=O)C(C)(OC(=O)CCc3ccccc3)C(=O)C=C2C=C1c1ccc(C#N)cc1` (stereo not given), for which the activation (rescue from dofetilide block), less the hit threshold was -7.84%.

For the molecule `COc1ccc(CNC(=O)[C@@H]2CC=C[C@@H]3CCN(C4CC4)C(=O)[C@@H]32)cc1`, the activation (rescue from dofetilide block), less the hit threshold was -7.13%.

Turning to `COc1ccc(CCNC(=O)CSCc2ccc(Br)cc2)cc1OC`, the activation (rescue from dofetilide block), less the hit threshold is -9.1%.

Consider `O=C1c2ccccc2C(=O)N1Cc1cc(-c2ccccc2Cl)no1`, for which the activation (rescue from dofetilide block), less the hit threshold is 11.4% (active).

As for `O=P(O)(CP(=O)(c1ccccc1)c1ccccc1)c1ccccc1O`, the activation (rescue from dofetilide block), less the hit threshold is 6.37% (active).

Take `CCO[C@H]1OC(C(=O)O)=C[C@@H](C2CCCCC2)[C@@H]1CCCO`: the activation (rescue from dofetilide block), less the hit threshold is -4.25%.

Regarding `COc1ccc(C2(O)C(=O)Nc3ccccc32)cc1` (stereo not given), the activation (rescue from dofetilide block), less the hit threshold was 4.63% (active).

On to `COc1cc(Br)cc(/C=N/c2ncn[nH]2)c1O`, for which the activation (rescue from dofetilide block), less the hit threshold was -7.59%.

For the molecule `NS(=O)(=O)c1cccc(NC(=O)CC23CC4CC(CC(Br)(C4)C2)C3)c1`, the activation (rescue from dofetilide block), less the hit threshold was -7.94%.

`O=C(NCc1ccccn1)c1c(O)c2c([nH]c1=O)CCCC2`: the activation (rescue from dofetilide block), less the hit threshold was -0.66%.

For `Cc1c(C)c2c(OCC(=O)N[C@@H](C(=O)O)c3ccccc3)cc3c(c2oc1=O)CCC(C)(C)O3`, the activation (rescue from dofetilide block), less the hit threshold is -2.69%.

Consider `CN(C)c1nc(=Nc2cccc(Cl)c2)ss1`, for which the activation (rescue from dofetilide block), less the hit threshold is 40.5% (active).

As for `Cc1cccc(NC(=O)Cc2ccc(Br)cc2)n1`, the activation (rescue from dofetilide block), less the hit threshold is -12.3%.

As for `O=C(CSc1nnc(-c2ccccc2O)o1)NC1CCCCC1`, the activation (rescue from dofetilide block), less the hit threshold was -7.03%.

Regarding `CCN(CC)c1ccc(C(=O)c2cnc(/N=C/N(C)C)s2)cc1`, the activation (rescue from dofetilide block), less the hit threshold was -22%.

As for `FC(F)(F)Oc1ccc(NC(=S)NCc2ccccc2)cc1`, the activation (rescue from dofetilide block), less the hit threshold is -9.66%.

With `CCOC(=O)C(=CNc1cccc(C)n1)C(=O)OCC`, the activation (rescue from dofetilide block), less the hit threshold is 5.91% (active).

As for `C=CCC1=C/C(=C\c2c(N)n3nc(CC(=O)N4CCOCC4)sc3nc2=O)C=C(OC)C1=O`, the activation (rescue from dofetilide block), less the hit threshold is -8.72%.

As to `Cc1cccc(Cn2cnc3c(N)c(C)c(C)cc32)c1`, the activation (rescue from dofetilide block), less the hit threshold was -4.77%.

`COC(=O)CNC(=O)C(CCSC)NC(C)=O` (stereo not given) (Ac-[ξM]-Gly-OMe): the activation (rescue from dofetilide block), less the hit threshold was -1.31%.

Regarding `CCc1nc2sc3c(Cl)ncnc3c2c2c1CCCC2`, the activation (rescue from dofetilide block), less the hit threshold is -13.4%.

For `Cc1nn(-c2cc(Cl)ccc2N)c(=O)c2ccccc12`, the activation (rescue from dofetilide block), less the hit threshold was 7.47% (active).

For the molecule `CCN1CCc2nc(NC(=O)c3cc(F)c(F)cc3Cl)sc2C1`, the activation (rescue from dofetilide block), less the hit threshold was 15.1% (active).

With `CCC1(C)Cc2c(sc3nc(SC)[nH]c(=O)c23)CO1` (stereo not given), the activation (rescue from dofetilide block), less the hit threshold was -9.23%.

As to `O=S(=O)(Nc1ccc2nc(-c3ccco3)[nH]c2c1)c1ccccc1`, the activation (rescue from dofetilide block), less the hit threshold was -13.3%.

In the case of `O=Cc1c(NCCc2cccc(F)c2)c2ccccc2[nH]c1=O`, the activation (rescue from dofetilide block), less the hit threshold was -6.93%.

`Nc1nc(SCC(=O)N2CCN(S(=O)(=O)c3ccc(Cl)cc3)CC2)n[nH]1`: the activation (rescue from dofetilide block), less the hit threshold was -4.93%.

Consider `COc1ccc(CCc2nnc(CCC(=O)NCc3cnn(-c4ccccc4C)c3)o2)cc1`, for which the activation (rescue from dofetilide block), less the hit threshold is -3.52%.

For `C/C(CC(=O)Nc1ccc(Cl)cc1)=N\NC(=O)C(=O)NCCO`, the activation (rescue from dofetilide block), less the hit threshold is -8.82%.

Regarding `O=C(Cn1ccc2cc(S(=O)(=O)N3CCCC3)ccc21)NCc1ccccc1`, the activation (rescue from dofetilide block), less the hit threshold was -5.85%.

For the molecule `CS(=O)(=O)N(Cc1nc2sc3c(c2c(=O)[nH]1)CCCC3)C1CCCCC1`, the activation (rescue from dofetilide block), less the hit threshold is -10.9%.

Consider `COC(=O)c1cn(C)c2ccc(S(=O)(=O)N3CC(C)CC(C)C3)cc2c1=O` (stereo not given), for which the activation (rescue from dofetilide block), less the hit threshold is -10.9%.

In the case of `Cn1cc(S(=O)(=O)N2CCN(c3ccc(F)cc3)CC2)c(=O)n(C)c1=O`, the activation (rescue from dofetilide block), less the hit threshold is -3.11%.

Turning to `C=CCNC(=S)NNC(=O)c1cc(Cl)ccc1OC`, the activation (rescue from dofetilide block), less the hit threshold was -3.41%.

In the case of `Cc1cc(NC(=O)CSc2nc3cc(Cl)ccc3c(=O)n2Cc2ccco2)no1`, the activation (rescue from dofetilide block), less the hit threshold was 6.67% (active).

Regarding `C=CCc1cc(S(=O)(=O)c2ccc(O)c(CC=C)c2)ccc1O`, the activation (rescue from dofetilide block), less the hit threshold was -8.79%.

On to `CC(C)C(NC(=O)c1ccc(Cl)cc1)C(=O)O` (stereo not given), for which the activation (rescue from dofetilide block), less the hit threshold is -8.13%.

Regarding `Oc1ccc(N=Nc2nccs2)c(O)c1`, the activation (rescue from dofetilide block), less the hit threshold was -0.07%.

As to `CCOc1cc(CNn2c(C)nnc2SCC(=O)NC(C)(C)C)ccc1OCC(=O)NC(C)(C)C`, the activation (rescue from dofetilide block), less the hit threshold is -9.51%.

As for `COc1ccc(S(=O)(=O)N2CCOC2CNC(=O)C(=O)NCc2ccncc2)cc1OC` (stereo not given), the activation (rescue from dofetilide block), less the hit threshold was -6.76%.

Regarding `N#Cc1c(-c2ccccc2)cc(-c2ccccc2)nc1SCC(=O)O`, the activation (rescue from dofetilide block), less the hit threshold is -12.9%.

Consider `CCC(=O)Nc1cccc(NC(=O)CSc2nnnn2C2CCCC2)c1`, for which the activation (rescue from dofetilide block), less the hit threshold was -7.7%.
